This passage reports binding signal results from article PMC7862700, “An all-to-all approach to the identification of sequence-specific readers for epigenetic DNA modifications on cytosine”.

Common to all, as to experiment: DAPPL (digital affinity profiling via proximity ligation, sequencing); 10 mM Tris-HCl pH 7.5, 50 mM NaCl, 1 mM DTT, 4% glycerol, room temperature, 30 min; GST-TFs on glutathione beads, 16-mer random dsDNA library, 0.1% formaldehyde crosslink after washing; high values mean tight binding
Experiment [1] addresses T1, FEV (Homo sapiens, UniProt Q99581 1-238).
T1 sequence: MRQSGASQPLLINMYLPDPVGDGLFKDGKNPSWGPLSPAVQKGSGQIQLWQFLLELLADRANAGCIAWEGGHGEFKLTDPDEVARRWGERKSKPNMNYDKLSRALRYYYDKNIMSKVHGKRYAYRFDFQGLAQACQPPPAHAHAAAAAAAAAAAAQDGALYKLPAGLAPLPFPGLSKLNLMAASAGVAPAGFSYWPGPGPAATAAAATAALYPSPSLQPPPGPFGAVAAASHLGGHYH
The conditions noted are these: protein: recombinant; tags: N-terminal GST; dsDNA, one strand shown. The method in brief: (§1)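 Human transcription factors were made in yeast as GST fusions, captured on glutathione beads and barcoded with DNA. With a tag-only sample included, the pool was incubated with 200 nmole of a random double-stranded 16-mer DNA library in Tris/NaCl/DTT/glycerol buffer at room temperature for 30 min, then crosslinked with 0.1% formaldehyde after washing, ligated by proximity, amplified and sequenced. For binding signal, each hexamer's read frequency for a factor is divided by its frequency for the tag-only sample.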

The target of experiment [2] is ETV5 (Homo sapiens, UniProt P41161 1-510). To be noted: protein: recombinant; tags: N-terminal GST; dsDNA, one strand shown. The method in brief: as §1
Sequence of ETV5 (P41161 whole entry): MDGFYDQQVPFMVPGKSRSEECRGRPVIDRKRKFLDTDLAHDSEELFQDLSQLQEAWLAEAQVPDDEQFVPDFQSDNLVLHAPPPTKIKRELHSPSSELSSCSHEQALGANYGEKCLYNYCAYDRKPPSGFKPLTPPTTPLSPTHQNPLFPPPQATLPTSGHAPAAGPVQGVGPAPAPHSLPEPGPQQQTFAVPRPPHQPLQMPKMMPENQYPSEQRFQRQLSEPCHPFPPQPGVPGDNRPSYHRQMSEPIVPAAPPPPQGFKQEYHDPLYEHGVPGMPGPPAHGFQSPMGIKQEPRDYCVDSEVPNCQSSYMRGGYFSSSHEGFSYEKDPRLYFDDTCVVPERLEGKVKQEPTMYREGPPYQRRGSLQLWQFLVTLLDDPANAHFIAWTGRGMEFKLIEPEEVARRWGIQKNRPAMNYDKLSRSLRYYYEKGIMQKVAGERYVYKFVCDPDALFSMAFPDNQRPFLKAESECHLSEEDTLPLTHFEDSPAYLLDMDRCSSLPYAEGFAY
The target in experiment [3] is HSF1 (Homo sapiens, UniProt Q00613 1-529). To be noted: protein: recombinant; tags: N-terminal GST; chain copies: 3; dsDNA, one strand shown. The method, boiled down: as §1
Sequence of HSF1 (Q00613 whole entry): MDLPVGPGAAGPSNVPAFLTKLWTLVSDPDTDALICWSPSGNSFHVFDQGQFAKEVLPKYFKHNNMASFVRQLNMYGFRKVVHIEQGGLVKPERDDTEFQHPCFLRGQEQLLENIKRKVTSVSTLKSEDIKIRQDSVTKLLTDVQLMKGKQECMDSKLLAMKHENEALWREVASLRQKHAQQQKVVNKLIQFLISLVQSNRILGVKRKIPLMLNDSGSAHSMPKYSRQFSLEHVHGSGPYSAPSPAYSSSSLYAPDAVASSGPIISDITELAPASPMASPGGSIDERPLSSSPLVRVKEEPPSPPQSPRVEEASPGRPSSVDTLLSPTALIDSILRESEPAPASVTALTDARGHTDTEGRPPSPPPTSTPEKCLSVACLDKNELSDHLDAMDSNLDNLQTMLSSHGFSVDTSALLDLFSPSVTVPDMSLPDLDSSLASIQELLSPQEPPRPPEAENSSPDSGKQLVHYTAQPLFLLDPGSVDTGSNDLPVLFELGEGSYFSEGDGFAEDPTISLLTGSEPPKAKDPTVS
Experiment [4] has as its target T2, SPIC (Homo sapiens, UniProt Q8N5J4 1-248).
T2 sequence: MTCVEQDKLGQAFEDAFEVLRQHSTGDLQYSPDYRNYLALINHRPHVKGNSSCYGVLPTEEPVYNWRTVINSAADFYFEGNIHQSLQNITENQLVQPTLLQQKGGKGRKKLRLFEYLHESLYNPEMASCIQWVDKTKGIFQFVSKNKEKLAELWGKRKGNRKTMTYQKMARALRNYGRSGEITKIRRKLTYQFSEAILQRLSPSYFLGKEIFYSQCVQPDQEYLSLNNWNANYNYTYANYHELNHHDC
To be noted: protein: recombinant; tags: N-terminal GST; dsDNA, one strand shown. The method, boiled down:
as §1

Experiment [5] deals with ELF4 (Homo sapiens, UniProt Q99607 1-663). The conditions noted are these: protein: recombinant; tags: N-terminal GST; dsDNA, one strand shown. The method in brief:
as §1

For experiment [6], the target named is T3, ELK4 (Homo sapiens, UniProt P28324-2 1-405).
T3 sequence: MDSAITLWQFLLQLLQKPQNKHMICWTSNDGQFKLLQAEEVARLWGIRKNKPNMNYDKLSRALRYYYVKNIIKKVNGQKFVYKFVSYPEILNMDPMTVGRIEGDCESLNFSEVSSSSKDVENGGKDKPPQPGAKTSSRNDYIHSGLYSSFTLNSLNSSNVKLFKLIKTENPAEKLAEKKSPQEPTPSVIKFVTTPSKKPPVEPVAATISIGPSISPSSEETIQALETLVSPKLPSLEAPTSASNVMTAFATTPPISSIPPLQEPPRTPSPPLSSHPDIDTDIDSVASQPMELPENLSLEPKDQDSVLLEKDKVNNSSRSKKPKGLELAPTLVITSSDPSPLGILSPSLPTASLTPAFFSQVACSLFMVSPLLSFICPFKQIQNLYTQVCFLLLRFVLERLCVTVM
The conditions noted are these: protein: recombinant; tags: N-terminal GST; dsDNA, one strand shown. The method, boiled down:
as §1

Experiment [7] deals with T4, ETV2 (Homo sapiens, UniProt O00321 1-342).
T4 sequence: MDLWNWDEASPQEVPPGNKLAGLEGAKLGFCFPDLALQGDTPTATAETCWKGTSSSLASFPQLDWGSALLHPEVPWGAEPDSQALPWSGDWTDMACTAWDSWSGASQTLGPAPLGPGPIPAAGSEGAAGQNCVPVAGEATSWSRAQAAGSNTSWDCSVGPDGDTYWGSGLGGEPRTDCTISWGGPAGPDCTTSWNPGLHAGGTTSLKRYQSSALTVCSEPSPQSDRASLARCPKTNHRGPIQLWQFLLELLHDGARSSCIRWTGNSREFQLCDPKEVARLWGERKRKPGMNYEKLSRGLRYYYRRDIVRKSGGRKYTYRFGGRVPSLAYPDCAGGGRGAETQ
To be noted: protein: recombinant; tags: N-terminal GST; dsDNA, one strand shown. The method in brief: as §1

The target in experiment [8] is T5, ELF3 (Homo sapiens, UniProt P78545 1-371).
T5 sequence: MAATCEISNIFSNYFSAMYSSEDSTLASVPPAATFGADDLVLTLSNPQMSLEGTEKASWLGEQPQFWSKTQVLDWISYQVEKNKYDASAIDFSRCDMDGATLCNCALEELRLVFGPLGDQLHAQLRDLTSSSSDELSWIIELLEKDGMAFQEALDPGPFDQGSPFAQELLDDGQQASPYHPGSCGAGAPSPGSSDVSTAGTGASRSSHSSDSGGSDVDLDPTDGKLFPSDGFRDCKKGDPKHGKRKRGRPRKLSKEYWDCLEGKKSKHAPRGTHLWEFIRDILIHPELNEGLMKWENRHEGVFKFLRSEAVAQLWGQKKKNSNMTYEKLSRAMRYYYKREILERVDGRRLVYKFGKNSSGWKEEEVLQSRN
To be noted: protein: recombinant; tags: N-terminal GST; dsDNA, one strand shown. The method, boiled down: as §1

Experiment [9] deals with CRX (Homo sapiens, UniProt O43186 1-299). To be noted: protein: recombinant; tags: N-terminal GST; dsDNA, one strand shown. The method in brief:
as §1

Experiment [10] addresses ETV1 (Homo sapiens, UniProt P50549 1-477). To be noted: protein: recombinant; tags: N-terminal GST; dsDNA, one strand shown. The method in brief: as §1
For experiment [11], the target named is T6, ERF (Homo sapiens, UniProt P50548 1-548).
T6 sequence: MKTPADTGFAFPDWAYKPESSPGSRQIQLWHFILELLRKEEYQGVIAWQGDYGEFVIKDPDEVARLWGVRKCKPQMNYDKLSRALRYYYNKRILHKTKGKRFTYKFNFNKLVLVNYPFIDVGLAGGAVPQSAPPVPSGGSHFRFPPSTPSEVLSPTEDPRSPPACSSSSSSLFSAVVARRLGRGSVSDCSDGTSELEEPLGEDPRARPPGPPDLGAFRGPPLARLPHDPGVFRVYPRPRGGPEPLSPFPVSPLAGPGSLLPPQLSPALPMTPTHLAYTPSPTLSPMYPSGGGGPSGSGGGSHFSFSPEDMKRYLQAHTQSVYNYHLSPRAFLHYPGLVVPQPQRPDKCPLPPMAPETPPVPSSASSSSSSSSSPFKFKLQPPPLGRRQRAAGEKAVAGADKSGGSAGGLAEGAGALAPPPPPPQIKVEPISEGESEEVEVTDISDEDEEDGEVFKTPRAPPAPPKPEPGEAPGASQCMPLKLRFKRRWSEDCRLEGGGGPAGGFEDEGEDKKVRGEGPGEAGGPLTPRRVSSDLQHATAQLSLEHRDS
The conditions noted are these: protein: recombinant; tags: N-terminal GST; dsDNA, one strand shown. The method in brief: as §1

Experiment [12] concerns the target T7, ETV3L (Homo sapiens, UniProt Q6ZN32 1-361).
T7 sequence: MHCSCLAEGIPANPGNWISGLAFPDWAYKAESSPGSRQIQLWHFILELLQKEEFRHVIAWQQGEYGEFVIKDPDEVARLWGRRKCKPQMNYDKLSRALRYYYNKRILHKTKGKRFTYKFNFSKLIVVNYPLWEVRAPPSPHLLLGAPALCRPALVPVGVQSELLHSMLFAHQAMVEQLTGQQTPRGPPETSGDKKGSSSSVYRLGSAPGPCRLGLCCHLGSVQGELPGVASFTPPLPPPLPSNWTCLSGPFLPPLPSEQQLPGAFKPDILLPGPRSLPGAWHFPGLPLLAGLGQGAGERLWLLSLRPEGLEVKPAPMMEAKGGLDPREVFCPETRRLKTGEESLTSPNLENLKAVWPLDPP
To be noted: protein: recombinant; tags: N-terminal GST; dsDNA, one strand shown. The method in brief:
as §1

The target of experiment [13] is T8, ETS2 (Homo sapiens, UniProt P15036 1-469).
T8 sequence: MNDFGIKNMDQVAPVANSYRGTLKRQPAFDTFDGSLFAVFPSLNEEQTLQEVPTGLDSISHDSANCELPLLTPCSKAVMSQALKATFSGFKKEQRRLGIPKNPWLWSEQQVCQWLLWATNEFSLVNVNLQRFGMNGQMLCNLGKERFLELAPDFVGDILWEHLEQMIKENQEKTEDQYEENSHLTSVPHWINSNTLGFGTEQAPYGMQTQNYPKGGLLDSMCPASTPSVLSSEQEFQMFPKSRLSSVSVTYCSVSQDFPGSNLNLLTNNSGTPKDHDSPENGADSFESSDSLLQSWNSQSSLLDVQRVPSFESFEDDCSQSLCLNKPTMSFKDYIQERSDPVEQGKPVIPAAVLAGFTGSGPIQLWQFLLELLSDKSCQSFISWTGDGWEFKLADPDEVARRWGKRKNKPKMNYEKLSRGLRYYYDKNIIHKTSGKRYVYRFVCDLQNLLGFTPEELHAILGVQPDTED
The conditions noted are these: protein: recombinant; tags: N-terminal GST; dsDNA, one strand shown. The method in brief: as §1

Experiment [14] addresses T9, SPDEF (Homo sapiens, UniProt O95238 1-335).
T9 sequence: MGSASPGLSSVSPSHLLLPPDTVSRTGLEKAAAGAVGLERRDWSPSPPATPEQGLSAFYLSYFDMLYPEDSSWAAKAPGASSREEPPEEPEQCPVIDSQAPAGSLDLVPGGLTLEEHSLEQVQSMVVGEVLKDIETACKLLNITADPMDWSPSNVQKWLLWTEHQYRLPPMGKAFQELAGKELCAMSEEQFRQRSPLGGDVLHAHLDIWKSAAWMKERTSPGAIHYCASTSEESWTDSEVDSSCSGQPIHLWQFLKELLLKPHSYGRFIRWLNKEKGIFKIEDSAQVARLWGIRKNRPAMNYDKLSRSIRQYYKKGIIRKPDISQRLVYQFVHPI
The conditions noted are these: protein: recombinant; tags: N-terminal GST; dsDNA, one strand shown. The method in brief: as §1

Experiment [15] addresses T10, ETV7 (Homo sapiens, UniProt Q9Y603 1-341).
T10 sequence: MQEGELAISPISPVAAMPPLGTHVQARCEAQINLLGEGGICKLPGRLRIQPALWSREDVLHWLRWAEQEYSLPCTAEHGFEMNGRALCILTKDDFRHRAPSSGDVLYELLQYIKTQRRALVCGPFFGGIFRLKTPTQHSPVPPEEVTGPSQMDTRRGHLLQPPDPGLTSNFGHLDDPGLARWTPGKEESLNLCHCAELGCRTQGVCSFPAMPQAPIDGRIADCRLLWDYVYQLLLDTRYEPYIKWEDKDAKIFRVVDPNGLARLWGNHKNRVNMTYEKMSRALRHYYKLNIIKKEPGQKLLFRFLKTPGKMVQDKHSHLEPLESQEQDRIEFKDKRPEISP
The conditions noted are these: protein: recombinant; tags: N-terminal GST; dsDNA, one strand shown. The method, boiled down: as §1

In experiment [16] the target is T11, ELF5 (Homo sapiens, UniProt Q9UKW6-2 1-255).
T11 sequence: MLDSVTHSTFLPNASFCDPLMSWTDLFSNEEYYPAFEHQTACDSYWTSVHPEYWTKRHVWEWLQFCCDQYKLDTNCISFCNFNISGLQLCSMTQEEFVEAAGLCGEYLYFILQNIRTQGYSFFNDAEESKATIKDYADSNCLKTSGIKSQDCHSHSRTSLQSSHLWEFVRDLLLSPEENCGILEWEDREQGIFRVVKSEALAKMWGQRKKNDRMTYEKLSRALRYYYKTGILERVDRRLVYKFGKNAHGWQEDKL
The conditions noted are these: protein: recombinant; tags: N-terminal GST; dsDNA, one strand shown. The method in brief: as §1

In experiment [17] the target is T12, ETV3 (Homo sapiens, UniProt P41162-2 1-143).
T12 sequence: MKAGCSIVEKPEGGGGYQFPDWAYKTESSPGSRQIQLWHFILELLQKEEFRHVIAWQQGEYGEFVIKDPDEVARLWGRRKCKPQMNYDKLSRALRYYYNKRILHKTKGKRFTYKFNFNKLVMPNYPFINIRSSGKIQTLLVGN
The conditions noted are these: protein: recombinant; tags: N-terminal GST; dsDNA, one strand shown. The method, boiled down: as §1

Experiment [18] has as its target ETV6 (Homo sapiens, UniProt P41212 1-452). To be noted: protein: recombinant; tags: N-terminal GST; dsDNA, one strand shown. The method in brief: as §1

Sequence of ELF4 (Q99607 whole entry): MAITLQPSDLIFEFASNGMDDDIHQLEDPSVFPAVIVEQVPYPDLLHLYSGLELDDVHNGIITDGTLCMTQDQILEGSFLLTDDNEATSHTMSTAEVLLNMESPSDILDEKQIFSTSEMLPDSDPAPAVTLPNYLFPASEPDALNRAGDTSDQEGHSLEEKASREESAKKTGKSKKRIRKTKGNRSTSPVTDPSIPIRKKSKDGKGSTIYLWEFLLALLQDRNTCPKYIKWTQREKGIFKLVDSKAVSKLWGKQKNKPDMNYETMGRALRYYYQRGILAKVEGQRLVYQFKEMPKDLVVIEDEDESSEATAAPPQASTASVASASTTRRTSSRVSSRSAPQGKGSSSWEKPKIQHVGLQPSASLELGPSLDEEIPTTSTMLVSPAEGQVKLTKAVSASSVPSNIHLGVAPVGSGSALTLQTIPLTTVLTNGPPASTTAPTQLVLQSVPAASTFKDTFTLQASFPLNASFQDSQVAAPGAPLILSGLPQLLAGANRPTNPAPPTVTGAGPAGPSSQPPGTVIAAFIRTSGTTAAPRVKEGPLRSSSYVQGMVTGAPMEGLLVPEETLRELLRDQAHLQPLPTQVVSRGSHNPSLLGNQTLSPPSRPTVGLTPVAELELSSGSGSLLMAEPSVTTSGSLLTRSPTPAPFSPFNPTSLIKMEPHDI
Sequence of CRX (O43186 whole entry): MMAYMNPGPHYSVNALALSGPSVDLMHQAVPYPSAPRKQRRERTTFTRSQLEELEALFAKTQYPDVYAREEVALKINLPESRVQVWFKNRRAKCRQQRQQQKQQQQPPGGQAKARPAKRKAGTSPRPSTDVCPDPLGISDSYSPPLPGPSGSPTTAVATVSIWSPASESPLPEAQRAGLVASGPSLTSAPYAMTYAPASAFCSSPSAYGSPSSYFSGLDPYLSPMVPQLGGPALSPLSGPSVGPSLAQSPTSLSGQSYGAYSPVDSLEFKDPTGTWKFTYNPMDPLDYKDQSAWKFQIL
Sequence of ETV6 (P41212 whole entry): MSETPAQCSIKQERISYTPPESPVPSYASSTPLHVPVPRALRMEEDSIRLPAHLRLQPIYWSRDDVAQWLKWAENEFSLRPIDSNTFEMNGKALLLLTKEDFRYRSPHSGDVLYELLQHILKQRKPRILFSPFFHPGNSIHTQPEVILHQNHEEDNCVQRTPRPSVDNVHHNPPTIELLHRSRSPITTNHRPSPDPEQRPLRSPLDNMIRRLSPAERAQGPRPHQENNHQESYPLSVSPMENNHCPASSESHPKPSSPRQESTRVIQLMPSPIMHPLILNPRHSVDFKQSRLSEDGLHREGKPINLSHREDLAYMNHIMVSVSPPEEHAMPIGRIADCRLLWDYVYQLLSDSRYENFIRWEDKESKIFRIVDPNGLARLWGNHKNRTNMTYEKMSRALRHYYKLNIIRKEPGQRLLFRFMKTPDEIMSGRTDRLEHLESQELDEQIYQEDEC
Sequence of ETV1 (P50549 whole entry): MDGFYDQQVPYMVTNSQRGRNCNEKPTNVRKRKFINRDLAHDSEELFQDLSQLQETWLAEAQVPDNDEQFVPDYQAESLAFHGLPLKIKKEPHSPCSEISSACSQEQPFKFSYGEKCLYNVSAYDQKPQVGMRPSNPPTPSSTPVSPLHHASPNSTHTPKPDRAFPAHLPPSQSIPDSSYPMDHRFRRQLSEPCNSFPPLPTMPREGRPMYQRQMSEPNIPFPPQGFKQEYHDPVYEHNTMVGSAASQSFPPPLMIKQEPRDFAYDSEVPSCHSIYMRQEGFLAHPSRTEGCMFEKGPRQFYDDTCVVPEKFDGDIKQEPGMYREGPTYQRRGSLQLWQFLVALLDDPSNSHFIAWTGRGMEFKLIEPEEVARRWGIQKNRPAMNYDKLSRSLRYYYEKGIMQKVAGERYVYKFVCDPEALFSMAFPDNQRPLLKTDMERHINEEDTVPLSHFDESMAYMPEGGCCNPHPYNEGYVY

For the sequence ACTAGC, the binding signal was 1.11 fold enrichment (6-mer frequency, TF over GST control) in experiment [1]; 1.2 fold enrichment (6-mer frequency, TF over GST control) in experiment [2]; 1.32 fold enrichment (6-mer frequency, TF over GST control) in experiment [3]; 1.17 fold enrichment (6-mer frequency, TF over GST control) in experiment [4]; 1.17 fold enrichment (6-mer frequency, TF over GST control) in [5]; 1.24 fold enrichment (6-mer frequency, TF over GST control) in experiment [6]. The binding signal in [7] is 1.3 fold enrichment (6-mer frequency, TF over GST control); in experiment [8], 1.01 fold enrichment (6-mer frequency, TF over GST control); in experiment [9] it was 1.11 fold enrichment (6-mer frequency, TF over GST control); in experiment [10], 1.19 fold enrichment (6-mer frequency, TF over GST control); in [11], 1.19 fold enrichment (6-mer frequency, TF over GST control); in [12] it was 1.16 fold enrichment (6-mer frequency, TF over GST control). In addition, the binding signal in [13] was 1.16 fold enrichment (6-mer frequency, TF over GST control); in experiment [14] it was 1.15 fold enrichment (6-mer frequency, TF over GST control); in experiment [15], 1.16 fold enrichment (6-mer frequency, TF over GST control); in [16], 1.13 fold enrichment (6-mer frequency, TF over GST control); in [17], 1.15 fold enrichment (6-mer frequency, TF over GST control); in experiment [18], 1.2 fold enrichment (6-mer frequency, TF over GST control).
